# Assay results published in PubChem BioAssay (NCI).
# Compounds without any hit were thinned out: in the full panel of roughly 83,000, 20% have a hit.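 In brief: 96-well plates, 48 h treatment, single concentration, percent growth endpoint.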 A number with no mark means an inactive call. Active and inactive are the calls of the source. Rule for the calls: active = growth percent below 10; inactive = the rest.
# Assays:
# Experiment in all cases: NCI-60 one-dose screen, 48 h (100 = growth as untreated, 0 = no growth, -100 = all killed)
# Conditions in all cases: 10 µM unless noted
# T-47D breast = system: T-47D breast
# BT-549 breast = system: BT-549 breast
# MDA-MB-435 melanoma = system: MDA-MB-435 melanoma
# SW-620 colon = system: SW-620 colon
# MCF7 breast = system: MCF7 breast
# HCT-116 colon = system: HCT-116 colon
# HCC-2998 colon = system: HCC-2998 colon
# KM12 colon = system: KM12 colon
SMILES,growth (T-47D breast),growth (BT-549 breast),growth (MDA-MB-435 melanoma),growth (SW-620 colon),growth (MCF7 breast),growth (HCT-116 colon),growth (HCC-2998 colon),growth (KM12 colon)
C=CCn1c(C)nc2cc(Nc3nc(N4CCCC4)nc4ccccc34)ccc21,105%,96.9%,92.4%,75%,61.9%,19.6%,23.3%,70.1%
N#CC1=C(/N=C/c2ccccc2)Oc2c(ccc3ccccc23)C1c1ccccc1 (configuration not stated),49.8%,4.18% (active),-42.1% (active),23.9%,14.6%,8.77% (active),-12.2% (active),19.2%
COc1ccc(-c2cc(-c3ccc(Nc4nc(Nc5ccc(Cl)cc5)nc(Nc5ccc(Cl)cc5)n4)cc3)nc(N)c2C#N)cc1,3.86% (active),-55.3% (active),-1.59% (active),-3.93% (active),32.4%,20.2%,-8.77% (active),27.7%
COc1ccc(CN2C(=O)C(Cl)=C(Nc3cccc(C(F)(F)F)c3)C2=O)cc1,60.8%,26.3%,25.5%,28.8%,29.5%,28.9%,53.2%,70.2%
Cc1cc[c-]cc1.Fc1c[c-]c(-c2ccccn2)c(F)c1.[Pt+2].c1ccc(P(C[PH+](c2ccccc2)c2ccccc2)c2ccccc2)cc1,8.85% (active),20.6%,8.28% (active),14.6%,6.01% (active),9.8% (active),33.1%,18%
COc1cc(C2CC(=O)Nc3c2c(C)nn3-c2nc3ccccc3[nH]2)cc2c1OCC(=O)N2 (configuration not stated),83.6%,65.9%,48.5%,52.4%,56.9%,107%,103%,70.8%
COc1ccc(C2C(c3nn[nH]n3)=C(N)Oc3c2ccc2ccccc32)cc1 (configuration not stated),64.4%,72%,-26.6% (active),29.3%,33.1%,55.7%,97.7%,50.2%
Clc1cccc(Cl)c1C(Nc1nc2ccccc2s1)Nc1nc2ccccc2s1,95.7%,92.1%,107%,106%,91.3%,99.1%,117%,98.7%
O=C(O)c1ccc2c(c1Cl)C(=O)c1ccccc1C2=O,101%,116%,78.3%,107%,94%,93.2%,104%,107%
COc1ccc(N=Nc2ccc(O)c(=O)cc2)cc1,-0.237% (active),22%,25.1%,21.7%,5.65% (active),24.7%,36.2%,18.2%
O=Cc1ccc(O)c2ncccc12,22.8%,-1.72% (active),60.3%,21.5%,7.29% (active),-7.5% (active),86.6%,69.6%
c1cc2ccc3cc2cc1CNCCOCCNCc1ccc2ccc(cc2c1)CNCCOCCNC3,-23.8% (active),99.6%,-90.2% (active),2.45% (active),-17.1% (active),-4.41% (active),-57.4% (active),-39% (active)
CC(=O)C(C)Cc1cc2c(cc1C)C(C)(C)CCC2(C)C (configuration not stated),80.2%,95.5%,104%,102%,91.8%,95.1%,102%,105%
NC(=S)Nc1cccc(O)c1,106%,78.8%,98.6%,99.8%,98.8%,91.6%,96.7%,106%
CC1O[C@@H](OC2[C@H](OC(=O)/C=C/c3ccc(O)c(O)c3)C(COC3O[C@H](C)C(O)C(O)[C@@H]3O)O[C@@H](OCCc3ccc(O)c(O)c3)[C@H]2O)[C@@H](O)C(O)[C@H]1O (some centres not stated),83.1%,98.8%,103%,108%,98.2%,103%,99.4%,99.3%
O=C(Nc1cccc(C(F)(F)F)c1)Nc1cccc(C(F)(F)F)c1,-4.96% (active),0.669% (active),9.11% (active),15.2%,5.26% (active),-10.8% (active),11.8%,4.98% (active)
COc1nc(N(C)O)nc(N(C)O)n1,30.3%,12.4%,49.8%,34.6%,15%,7.23% (active),9.13% (active),24.5%
N#Cc1nc2c(S(=O)(=O)c3ccc(Cl)cc3)c(N)n(Nc3cccc(Cl)c3)c2nc1C#N,53.5%,47.8%,53%,35.9%,58.5%,32.9%,82.3%,64.3%
COc1ccc(CNC(=O)C(O)C(Cc2ccccc2)NC(=O)c2[nH]c3ccccc3c(=O)c2C)cc1OC (configuration not stated),97.8%,104%,101%,113%,99.7%,106%,117%,105%
C(=N\Nc1ncc(-c2cc3cc4c(cc3o2)OCO4)s1)/c1ccco1,35.2%,48.6%,69%,2.26% (active),13.7%,-13.6% (active),62.7%,15.8%
CCC(CO)Nc1nc2ccc(Cl)cc2c2ccccc12 (configuration not stated),59.5%,70.6%,58%,79.7%,72.7%,71.5%,54.9%,45.7%
Cc1cc(N2CCCC2)nc(NCc2cc(Nc3ccnc4cc(Cl)ccc34)ccc2F)n1,-54.7% (active),55.2%,-96.1% (active),-71.1% (active),-56.1% (active),-76.3% (active),-74.9% (active),-58.8% (active)
COC(=O)[C@]12CC[C@@H](C)[C@H](C)[C@@H]1C1=CC[C@@H]3[C@@]4(C)C(C=O)=C[C@@](C)(COC(=O)c5ccco5)C4=CC[C@@]3(C)[C@]1(C)CC2,-8.1% (active),5.64% (active),-22.3% (active),-7.67% (active),11.4%,-71.3% (active),-7.04% (active),8.54% (active)
CN1C(=O)N(C)C2C1NN=c1s/c(=C\c3ccccc3)c(=O)n12 (configuration not stated),37.9%,55.5%,-26.1% (active),21.7%,15.4%,22.5%,82.5%,23.3%
Fc1cnc(NC2CC2)nc1-c1cnc2ccc(N3CCOCC3)cn12,7.29% (active),-5.41% (active),0.301% (active),5.59% (active),2.32% (active),3.97% (active),1.18% (active),-2.57% (active)
O=S(=O)(Nc1cccc(Cl)c1)c1ccc(-c2cnc(C3CC3)o2)cc1,25%,26.6%,-21.5% (active),11.3%,14.2%,15.3%,46.3%,20.8%
COc1cccc(-c2nn(-c3ccccc3)cc2-c2ccnc(NCCNC(=O)Nc3cccc(C(F)(F)F)c3)c2)c1,0.52% (active),26.1%,29.1%,39%,15.3%,10.5%,-47% (active),2.54% (active)
NC(=S)N/N=C/Cc1ccccc1,49.3%,119%,124%,102%,21.5%,6.31% (active),113%,107%
CCN1CCN(c2cc(C)nc(NCc3cc(Nc4ccnc5cc(Cl)ccc45)ccc3F)n2)CC1,-17.7% (active),98.6%,50.7%,40.8%,6.99% (active),11.8%,28%,82.7%
